Pf apPOL inh = Pf-apPOL DNA polymerase inhibition; Recombinant Pf-apPOL, molecular beacon fluorescence, 1.5 h; inhibition, % at 10 µM; 0.25% of 210,000 active; AID 1794808
mHTT CaM bind = inhibitors of human mutant huntingtin-calmodulin interaction | 3.6% of 190,000 active | AlphaScreen His-mHTT/GST-CaM binding, luminescence | inhibition, % at 15 µM
Numbers stand for hits; n = inactive; x = no result given; + = active, no number. The list is not random: actives were taken first. Their share in the collection is about 3.6%. Cut-off read from the data, not from the text of the source: active = inhibition above about 50%; inactive = the rest.

SMILES | Pf apPOL inh | mHTT CaM bind
Cc1ccc(C(=O)N2CCC(CC(=O)NCCc3c[nH]c4ccc(Cl)cc34)CC2)cc1 | n | n
CC1=NN(c2ccc(Cl)c(Cl)c2)C(=O)/C1=C/c1ccccc1 | n | n
COc1ccccc1OCc1nc(C(=O)N2CCOCC2)cs1 | n | n
O=C(c1cccc(OCC2CCCN(C(=O)c3ccc(F)c(Cl)c3)C2)c1)N1CCCC1 (centres undefined) | n | n
O=C(Nc1ccc(-c2ccc([N+](=O)[O-])cc2)cc1)c1ccco1 | n | n
Cc1sc(N)nc1-c1ccc(Cl)cc1 | n | n
CCN(CC)C(=O)CC[C@H]1CC[C@]2(CCCN(Cc3cccs3)C2)O1 | n | n
CCOCC(=O)N1CCCC(c2ccnc(Nc3cccc(F)c3)n2)C1 (centres undefined) | n | 62
O=C1C=C(c2ccccc2)C(=O)C=C1Cl | 50.2 | x
CN(C)n1cccc1C=NC(C#N)=C(N)C#N | n | x
O=C(CSc1nnc(NC(=O)c2cccs2)s1)NCc1ccccc1Cl | n | n
CCOC(=O)C1=CN(CC)S(=O)(=O)N=C1C | n | n
O=[N+]([O-])c1cc(Br)c2nsnc2c1N1CCCCCC1 | x | 51
O=C(c1ccc(-c2ccsc2)nc1)N1CCCC1 | n | n
COc1ccc(NC=C2C(=O)OC(C)(C)OC2=O)c(OC)c1 | n | n
CC(C)(C)c1ccc(OCC(O)CN)cc1 (centres undefined) | n | n
CN1CCN(c2ccc(/C=C3\Sc4ccccc4C3=O)cc2[N+](=O)[O-])CC1 | n | 72.0
COCCc1noc(COC2CCCN(C(=O)c3cc(C)[nH]n3)C2)n1 (centres undefined) | n | n
S=c1[nH]nc(-c2ccccn2)n1/N=C/c1cccnc1 | x | +
CCC(C)NC(=O)c1cnn2c(C)c(Cc3ccc(Cl)cc3)c(C)nc12 (centres undefined) | n | n
O=C(c1cccn2c(=O)c3cc(Cl)ccc3nc12)N1CCc2ccccc2C1 | n | 62.0
CC1=NN(C(=O)c2ccc(Cl)cc2)C(O)(c2ccc(Cl)cc2)C1 (centres undefined) | n | 67
COc1ccc(/C=C2\C=C(c3ccccc3)N(c3cccnc3)C2=O)cc1Br | n | 53
Cc1nn(C(=O)C(C)N2C(=O)c3ccccc3C2=O)c(C)c1Br (centres undefined) | n | n
O=S(=O)(c1ccc(Cl)c(S(=O)(=O)N2CCOCC2)c1)N1CCOCC1 | n | n
SMILES | Pf apPOL inh | mHTT CaM bind
CCCCc1ccc(/C=C(\C#N)C(N)=S)s1 | x | 63
COc1ccc(C(=O)N2CCc3c(c(C(=O)NCc4ccc(Cl)cc4)nn3C)C2)cc1 | n | 80
Cc1ccc(C2=Nn3c(nnc3C(F)(F)F)SC2)cc1 | x | n
O=C(Cc1cccs1)N1CCCC(c2ccnc(Nc3ccc(F)cc3)n2)C1 (centres undefined) | n | 53
O=C(Cc1ccccc1)N1CCCCC1c1nc(-c2cnccn2)no1 (centres undefined) | n | n
CC(=O)Nc1ccc(N2C(=O)CC(NC3CCCCCC3)C2=O)cc1 (centres undefined) | n | n
CCN1c2cc(C)ccc2-n2cccc2C12CCN(C(=O)Nc1ccc(F)cc1)CC2 | n | n
O=C(Cc1cccs1)N(Cc1cccnc1)c1nc2ccc(F)cc2s1 | n | n
C=CCc1cc(/C=C2/SC(=O)N(C)C2=O)cc(OCC)c1OC | n | n
NC1CCCCC1 | n | n
CCCCCCOc1ccc(/C=c2\sc3nc(-c4ccncc4)nn3c2=O)cc1OC | n | n
CC/C(C)=C1\C(=O)NN(c2ccc(Br)cc2)C1=O | n | 74
Cc1cc2n(n1)CCC(=O)N2CCCC(=O)N1CCN(c2ccccn2)CC1 | n | n
CCN(CCCNC(=O)c1ccc2c(c1)NC(=O)C(N1CCCCC1)S2)c1ccccc1 (centres undefined) | n | n
C=CCOc1ccc(/C=C2/SC(=Nc3ccccc3)NC2=O)cc1OC | n | n
CSC1=N/C(=C\c2ccccc2Cl)C(=O)N1 | n | n
COc1ccc(NC(=O)/C(C#N)=C/c2cc(C)n(-c3ccc(F)cc3)c2C)cc1 | n | n
Cc1ccc(-c2csc(Nc3ccccn3)n2)cc1C | n | n
CCNC(=O)C1CC(c2ccccc2)CN(C(=O)c2ccccc2)C1 (centres undefined) | n | n
COCCn1c(CC2CCN(C(=O)c3ccc(OC)cc3C)C2)nc2cccnc21 (centres undefined) | n | n
CCc1cccc(N=c2oc3c(C)ncc(CO)c3cc2C(N)=O)c1 | n | n
COc1nc2c(c(=O)n(C)c(=O)n2C)n1Cc1ccccc1F | n | n
Cc1ccc(C2CC(c3cccc(C)c3)=NN2C(=O)CN2CCOCC2)cc1 (centres undefined) | n | 85
CCC(C(=O)O)N1C(=O)C(=Cc2ccc(O)c(OC)c2)SC1=S (centres undefined) | n | n
CC(=O)N1CCC2(CC1)N=C(c1ccc3c(c1)OCO3)CC(c1ccccc1O)N2 (centres undefined) | n | n
SMILES | Pf apPOL inh | mHTT CaM bind
CN1CCN(C(=O)c2cccc(Cl)c2)CC1 | n | n
Cc1ccc(Cl)cc1NC(=O)CN(C)S(=O)(=O)c1ccc2[nH]c3c(c2c1)CCCC3 | n | n
Cc1nnc2ccc(S(=O)(=O)N(Cc3cccc(F)c3)c3ccccc3)cn12 | n | n
Nc1c(S(=O)(=O)O)cc(Br)c2c1C(=O)c1ccccc1C2=O | n | n
COc1ccc(/C=C2\C=C(c3ccccc3)N(c3ccc(N(C)C)cc3)C2=O)cc1 | n | n
COc1ccc(C(=O)Nc2nc3n(n2)C(c2ccccc2)C=C(c2ccccc2)N3)cc1 (centres undefined) | n | 61
COc1ccc(C2CC(=O)C3=C(C2)Nc2ccccc2NC3c2ccc(N(C)C)cc2)cc1OC (centres undefined) | n | 52
NS(=O)(=O)c1ccc(NS(=O)(=O)c2ccc(NC(=S)Nc3ccccc3)cc2)cc1 | x | n
O=C(O)c1cccc(N2N=C(C(F)(F)F)/C(=C/c3ccc(-c4ccccc4[N+](=O)[O-])o3)C2=O)c1 | n | n
COc1ccccc1NC(=O)c1c(NCc2cccnc2)sc2c1CCC(C)C2 (centres undefined) | n | 80
COc1cc(C=Cc2ccncc2)ccc1OC(=O)c1cc(OC)c(OC)c(OC)c1 | n | n
CCN1c2ccccc2-n2cccc2C12CCN(C(=O)Nc1cc(C)ccc1C)CC2 | n | n
CSc1ccccc1C(=O)N1CCC(n2cnc3cc(C(F)(F)F)ccc32)CC1 | n | 81.9
O=C(Nc1nnc(-c2ccno2)o1)c1ccc2c(c1)OCO2 | n | 96
Cc1cc(C)nc(Nc2ncc(O)n2-c2ccc(Cl)cc2)n1 | 52 | n
O=C(NCCC1CCN(C(=O)c2ccc(F)cc2)CC1)c1ccc(Br)o1 | n | n
COc1ccccc1[C@H]1C(c2cccc(C)c2)=NN(c2ccccc2)[C@@H]1CO | n | 85.7
O=C(Cn1ccc2ccn(Cc3ccccc3F)c2c1=O)NCc1ccc(F)cc1F | n | n
O=C(C1CCN(c2nnc(-c3ccccc3)o2)CC1)N1CCC(Cc2ccccc2)CC1 | n | 70
